Reference: PubChem BioAssay (NCATS)
Records with an inconclusive call do not appear. Entries that show only a call come without a potency. Values without a mark were called inactive. Calls of active or inactive are those of the source. The call rests on the fitted dose curve; in most records, active means well fitted inhibition curve with a large enough effect; inconclusive means small, poorly fitted or top-dose-only effect; inactive means flat fitted curve, though single readings scatter.

Experiment: Primary qHTS for inhibitors of nuclear receptor binding SET domain protein 2 (NSD2) in an isogenic RCH-ACV NSD2 p.E1099K mutant (9B) (AID 1645876); further: nearly all actives have a fitted effect of over 70% in size
Conditions: RCH-ACV (leukaemia line) NSD2 E1099K (9B) viability, CellTiter-Glo, 72 h; series mostly up to 44.9 µM
Potency means the concentration at half of the fitted maximal effect.

Structure (SMILES) | Potency | outcome | activity change, negative = viability loss
C=C(C)C(=O)OC1CC2(C)OC(=CC2=O)C(=C)CC2OC(=O)C(COC)C12 (centres undefined) | 4.01 µM (active) |  | 
COc1cc(O)cc(/C=C/c2ccc(O[C@@H]3O[C@H](CO)[C@@H](O)[C@H](O)[C@H]3O)cc2)c1 | 8.93 µM (active) |  | 
CCc1c(C)nc2c(-c3cnn(-c4cc(CO)ccn4)c3)c[nH]n2c1=O | inactive |  | 
CC(=O)N[C@@H](CCCCN)C(=O)N(C)[C@@H](CC(C)C)C(=O)N[C@H](C(=O)N(C)[C@@H](Cc1ccccc1)C(=O)N[C@H](Cc1ccccc1)C(N)=O)C(C)C |  | inactive [at 4.96 µM] | 
C=C1CC2C(C)(CCC(=O)O)C(C(C)(C)O)CCC2(C)C2C(=O)OC(C)(C(=O)OC)C(=O)C12C (centres undefined) | inactive |  | 
C/C=C/c1cc(OC)c2c(c1)[C@@H](C)[C@@H](c1ccc(O)c(OC)c1)O2 | 8.98 µM (active) |  | 
Cc1cc(C)cc(C(=O)NOCCCCCC(=O)NO)c1 | 0.515 µM (active) |  | 
C=C1CC23CC1CCC2C12OC(=O)C(C)(CCC1O)C2C3C(=O)O (centres undefined) | inactive |  | 
C[C@@H]1O[C@@H](OC[C@H]2O[C@@H](OC(CCCCc3ccc(O)cc3)CCc3ccc(O)cc3)[C@H](O)[C@@H](O)[C@@H]2O)[C@H](O)[C@H](O)[C@H]1O (some centres undefined) | inactive |  | 
C=CC/C=C\C/C=C\CCCCCCCc1cccc(O)c1C(=O)O | inactive |  | 
Cc1ccccc1C#Cc1ccc(CCC(=O)O)cc1 | inactive |  | 
C=C1CCC[C@]2(C)CC[C@@H](C(=C)C(=O)O)[C@H](O)[C@@H]12 | inactive |  | 
CCN(CC)CCN(Cc1ccc(-c2ccc(C(F)(F)F)cc2)cc1)C(=O)Cn1c(SCc2ccc(F)cc2)nc(=O)c2c1CCC2 | 2.9 µM (active) |  | 
CC1OC(OCC2OC(OC3CCC4(C)C(CCC5(C)C4CC=C4C6CC(C)(C)CCC6(C(=O)OC6OC(CO)C(O)C(O)C6O)CCC45C)C3(C)CO)C(O)C(O)C2O)C(O)C(O)C1O (centres undefined) |  |  | 3.81% [at 9.23 µM]
CS(=O)(=O)c1ccc(-c2nnc(/C=C/c3nnc(-c4ccc(C#N)cc4)o3)n2-c2ccccc2Cl)nc1 | inactive |  | 
O=C1NC(Cc2c[nH]c3ccccc23)C(=O)NC1Cc1cnc[nH]1 (centres undefined) | inactive |  | 
CC/C=C\[C@H](O)[C@H](O)C1=C(C)C(=O)[C@]2(O1)C(=O)N[C@@](OC)(C(=O)c1ccccc1)[C@@H]2O | inactive |  | 

Structure (SMILES) | Potency | outcome | activity change, negative = viability loss
C=C1C(OC(=O)/C(C)=C\C)[C@@]23CCC4[C@@](C)(CCC[C@@]4(C)C(=O)O)C2CC[C@H]1C3OC(C)=O (some centres undefined) | inactive |  | 
CC(=O)OC1C[C@@]2(C)[C@@H](CC[C@@H](C)[C@]23Cc2c(O)cc4c(c2O3)CNC4=O)C(C)(C)[C@@H]1O (some centres undefined) | inactive |  | 
COc1ccc(C[C@H](N)C(=O)N[C@@H]2[C@H](O)[C@H](n3cnc4c(N(C)C)ncnc43)O[C@@H]2CO)cc1 | 0.325 µM (active) |  | 
CC1(C)C=CN2C(=O)C3=CCCN3C(=O)[C@@H]2C[C@@]12Nc1ccccc1C2=O | inactive |  | 
CNC(=O)c1ccccc1Nc1cc(Nc2ccc(N3CCOCC3)cc2OC)ncc1C(F)(F)F | 2.9 µM (active) |  | 
CC(C)c1ccc2c(c1)C(=O)CC1[C@@](C)(C(=O)O)CCC[C@]21C (some centres undefined) | inactive |  | 
OC[C@H]1O[C@@H](OC[C@H]2O[C@@H](OC/C=C/c3ccccc3)[C@H](O)[C@@H](O)[C@@H]2O)[C@@H](O)[C@@H]1O | inactive |  | 
C[C@H](NC(=O)CCc1nc2ccccc2c(=O)[nH]1)c1ccccc1 | inactive |  | 
O=C1OCc2cc3cccc(O[C@@H]4O[C@H](CO)[C@@H](O)[C@H](O)[C@H]4O)c3c(O)c21 | inactive |  | 
COc1cc(N2CCC(N3CCN(C)CC3)CC2)ccc1Nc1ncc(Cl)c(-c2c[nH]c3ccccc23)n1 | 1.15 µM (active) |  | 
c1cc(Nc2cc(C3CC3)[nH]n2)nc(Nc2ccc3nc[nH]c3c2)n1 | 0.417 µM (active) |  | 
C=C1CCC2C(C)(COC(C)=O)CCCC2(C)C1CCC(C)CC(=O)O (centres undefined) | inactive |  | 
COc1cc(/C=C/C(=O)O[C@H]2[C@H](O)[C@@H](CO)O[C@@]2(CO)O[C@H]2O[C@H](CO)[C@@H](O)[C@H](O)[C@H]2O)ccc1O | inactive |  | 
CC(=O)/C=C/[C@H]1[C@](C)(O)[C@@H](O)[C@H](OC(C)=O)C2C(C)(C)CCC[C@@]21C (some centres undefined) | inactive |  | 
COC(=O)C1=C2Nc3ccccc3C23CCN2CCCC(C(C)O)(C1)C23 (centres undefined) | inactive |  | 
C1CCC[C@H]2CCCN3CC[C@@H](CCCCCC[C@@H]4CCCN5CC[C@@H](CC1)O[C@@H]45)O[C@@H]23 |  |  | -4.42% [at 0.177 µM]
O=C(O)/C=C/c1cc2c(cc1O[C@@H]1O[C@H](CO)[C@@H](O)[C@H](O)[C@H]1O)OCO2 | inactive |  | 
